Screening results (PubChem)
T cruzi growth-1: inhibitors of T. cruzi proliferation | T. cruzi beta-gal in NIH3T3, GalScreen luminescence, 90 h | inhibition, % at 8.34 µM | 77,000 compounds, 5.9% hits | AID 624255;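 active = mean inhibition above about 93%, with at least 55% of replicates each passing it, limit read from the data, passing the limit was not always enough; inconclusive = only one of those two conditions holds; inactive = neither condition holds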
C diff growth: C. difficile growth inhibition; Clostridium difficile clinical isolate growth, OD600, 24 h; hits give low values; 86,000 compounds, 0.25% hits; AID 1259249; growth activity, negative = inhibition, % at 16 µg/mL (by protocol);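 active = mean growth activity at or below -80% and every replicate also at or below -80%; inconclusive = mean at or below -80% but some replicate above -80%; inactive = mean growth activity above -80%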
T cruzi growth-2: Trypanosoma cruzi proliferation inhibition. shares compounds with T cruzi growth-1. 5,600 compounds, 72% hits. inhibition, % at 8.35 µM. T. cruzi beta-gal in NIH3T3, GalScreen luminescence, 90 h;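 active = mean replicate inhibition above about 95% and at least 55% of replicates individually reaching it, limit read from the data; inconclusive = only one of the two criteria is met; inactive = neither criterion is met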
T cruzi growth-3: Trypanosoma cruzi proliferation inhibition; shares compounds with T cruzi growth-1; T. cruzi beta-gal in NIH3T3, GalScreen luminescence, 90 h; inhibition, % at 2.09 µM; 5,600 compounds, 21% hits;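 active = mean inhibition above about 95%, with at least 55% of replicates also reaching it, limit read from the data; inconclusive = meets just one of the two conditions; inactive = meets neither condition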
NIH3T3 tox: NIH/3T3 (mouse) viability loss; 5,600 compounds, 14% hits; cytotoxicity (signal decrease), % at 8.35 µM; NIH/3T3 viability, CellTiter-Glo ATP luminescence, 90 h; shares compounds with T cruzi growth-1; AID 651742;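 active = mean signal decrease across replicates above about 35% based on untreated-well scatter, with enough replicates individually passing, limit read from the data; inconclusive = no rule stated though some were filed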
NIH3T3 tox 2: kills mouse NIH/3T3 fibroblasts; shares compounds with T cruzi growth-1; NIH/3T3 viability, CellTiter-Glo ATP luminescence, 90 h; inhibition, % at 24.9 µM; 5,600 compounds, 56% hits; AID 651744;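 active = mean loss of cell viability signal at or above a set limit, and enough replicates individually reaching it; inconclusive = meets only the mean limit or only the replicate share; inactive = meets neither condition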
Numbers stand for hits; . = inactive; ? = inconclusive; / = no result given. This excerpt belongs to a sample that is enriched for hits.

SMILES	T cruzi growth-1	C diff growth	T cruzi growth-2	T cruzi growth-3	NIH3T3 tox	NIH3T3 tox 2
O=C(Cc1cccnc1)N1CCCCN2[C@H](CO)[C@@H](c3ccc(C#CC4CC4)cc3)[C@@H]2C1	.	.	/	/	/	/
COc1ccc(C#Cc2ccc([C@@H]3[C@H]4CN(C(=O)Cc5cccnc5)CCCCN4[C@H]3CO)cc2)cc1	99	.	104	.	.	106
O=C(Cc1cccnc1)N1CCCCN2[C@@H](CO)[C@@H](c3ccc(C#CC4CCCC4)cc3)[C@@H]2C1	105	.	?	.	.	102
COC(=O)[C@H]1[C@H](CO)[C@H]2Cn3c(ccc(C4=CCCC4)c3=O)[C@@H]1N2CC1CCCCC1	.	.	/	/	/	/
O=C(Cc1cccnc1)N1CCCCN2[C@@H](CO)[C@H](c3ccc(C#CC4(O)CCCC4)cc3)[C@@H]2C1	.	.	/	/	/	/
COC(=O)[C@@H]1[C@@H](CO)[C@@H]2Cn3c(ccc(/C=C/c4ccccc4)c3=O)[C@H]1N2CC1CCCC1	.	.	/	/	/	/
COC(=O)[C@@H]1[C@@H](CO)[C@@H]2Cn3c(ccc(C4=CCCCC4)c3=O)[C@H]1N2C(=O)Cc1ccccn1	.	.	/	/	/	/
O=C(Cc1cccnc1)N1CCCCN2[C@H](CO)[C@H](c3ccc(C#CC4CCCC4)cc3)[C@H]2C1	100	.	100	.	.	106
COc1ccc(-c2ccc([C@@H]3[C@H]4CN(C(=O)Cc5ccccc5)CCCCN4[C@H]3CO)cc2)cc1	.	.	/	/	/	/
O=C(Cc1cccnc1)N1CCCCN2[C@H](CO)[C@@H](c3ccc(C#CC4(O)CCCC4)cc3)[C@@H]2C1	.	.	/	/	/	/
O=C(Cc1ccncc1)N1CCCCN2[C@H](CO)[C@@H](c3ccc(C#CC4(O)CCCC4)cc3)[C@@H]2C1	105	.	.	.	.	.
COc1ccc(-c2ccc([C@@H]3[C@@H](CO)N4CCCCN(C(=O)Cc5ccccc5)C[C@@H]34)cc2)cc1	.	.	/	/	/	/
O=C(Cc1cccnc1)N1CCCCN2[C@H](CO)[C@H](c3ccc(C#CC4(O)CCCC4)cc3)[C@@H]2C1	.	.	/	/	/	/
N#Cc1cccc(-c2ccc([C@H]3[C@@H](CO)N4CCCCN(C(=O)Cc5cccnc5)C[C@H]34)cc2)c1	.	.	/	/	/	/
N#Cc1cccc(-c2ccc([C@H]3[C@H](CO)N4CCCCN(C(=O)Cc5ccccc5)C[C@@H]34)cc2)c1	102	.	.	.	.	42
COC(=O)[C@H]1[C@H](CO)[C@H]2Cn3c(ccc(/C=C/c4ccccc4)c3=O)[C@@H]1N2C(=O)C1CCC1	.	.	/	/	/	/
COC(=O)[C@@H]1[C@@H](CO)[C@@H]2Cn3c(ccc(-c4ccccc4F)c3=O)[C@H]1N2C(=O)C1CC1	.	.	/	/	/	/
O=C(Cc1cccnc1)N1CCCCN2[C@@H](CO)[C@H](c3ccc(C#CC4CC4)cc3)[C@@H]2C1	108	.	100	.	.	.
C/C=C/c1ccc(C2[C@@H]3CN(Cc4cccc(F)c4)C[C@H]2N3)cc1 (stereo partly drawn)	/	.	/	/	/	/
CC(C)CC#Cc1ccc([C@H]2[C@H](CO)N3CCCCN(C(=O)Cc4ccccn4)C[C@@H]23)cc1	.	.	/	/	/	/
O=C(Cc1cccnc1)N1CCCCN2[C@H](C1)[C@H](c1ccc(C#CC3CCCC3)cc1)[C@@H]2CO	104	.	.	.	.	97
O=C(Cc1cccnc1)N1CCCCN2[C@@H](CO)[C@@H](c3ccc(C#CC4(O)CCCC4)cc3)[C@@H]2C1	.	.	/	/	/	/
CCCNC(=O)[C@H]1[C@H](CO)[C@H]2Cn3c(cccc3=O)[C@H]2N1C	.	.	/	/	/	/
COc1ccc(C#Cc2ccc([C@H]3[C@H]4CN(C(=O)Cc5ccncc5)CCCCN4[C@H]3CO)cc2)cc1	107	.	98	.	77	98
COc1ccc(C#Cc2ccc([C@@H]3[C@@H](CO)N4CCCCN(C(=O)Cc5cccnc5)C[C@@H]34)cc2)cc1	108	.	113	.	.	103
SMILES	T cruzi growth-1	C diff growth	T cruzi growth-2	T cruzi growth-3	NIH3T3 tox	NIH3T3 tox 2
CCN1[C@@H]2Cn3c(ccc(-c4cccc(OC)c4)c3=O)[C@H]1[C@@H](C(=O)OC)[C@@H]2CO	.	.	/	/	/	/
COc1ccc(C#Cc2ccc([C@H]3[C@H]4CN(C(=O)Cc5cccnc5)CCCCN4[C@H]3CO)cc2)cc1	104	.	104	.	.	99
COc1ccc(C#Cc2ccc([C@H]3[C@@H](CO)N4CCCCN(C(=O)Cc5cccnc5)C[C@H]34)cc2)cc1	115	.	102	.	46	103
O=C(Cc1cccnc1)N1CCCCN2[C@H](C1)[C@@H](c1ccc(C#CC3CC3)cc1)[C@@H]2CO	.	.	/	/	/	/
N#Cc1ccc(-c2ccc([C@@H]3[C@@H](CO)N4CCCCN(C(=O)Cc5ccccc5)C[C@H]34)cc2)cc1	.	.	/	/	/	/
COC(=O)C[C@@H]1CC[C@H]2NC[C@@H](O)COC[C@@H]2O1	.	.	/	/	/	/
COC(=O)[C@@H]1[C@@H](CO)[C@@H]2Cn3c(ccc(-c4ccccc4)c3=O)[C@H]1N2CC1CC1	.	.	/	/	/	/
Cc1cccc(S(=O)(=O)N2[C@@H]3Cn4c(ccc(-c5cccc(F)c5)c4=O)[C@H]2[C@@H](C(=O)O)[C@@H]3CO)c1	.	.	/	/	/	/
COc1ccc(C#Cc2ccc([C@H]3[C@H](CO)N4CCCCN(C(=O)Cc5cccnc5)C[C@@H]34)cc2)cc1	113	.	106	102	43	105
O=C(Cc1cccnc1)N1CCCCN2[C@H](CO)[C@@H](c3ccc(C#CC4CCCC4)cc3)[C@H]2C1	?	.	.	.	.	104
O=C(Cc1ccccn1)N1CCCCN2[C@@H](CO)[C@H](c3ccc(-c4ccc(F)cc4)cc3)[C@@H]2C1	101	.	?	.	.	34
N#Cc1cccc(-c2ccc([C@@H]3[C@H](CO)N4CCCCN(C(=O)Cc5cccnc5)C[C@@H]34)cc2)c1	.	.	/	/	/	/
N#Cc1cccc(-c2ccc([C@H]3[C@H](CO)N4CCCCN(C(=O)Cc5cccnc5)C[C@@H]34)cc2)c1	109	.	103	.	.	55
CCOC(=O)[C@@H]1[C@@H]2NC(=S)N[C@@]1(C)Oc1ccccc12	/	.	/	/	/	/
COc1ccc(C#Cc2ccc([C@H]3[C@@H](CO)N4CCCCN(C(=O)Cc5cccnc5)C[C@@H]34)cc2)cc1	125	.	99	103	36	86
CCCNC(=O)[C@H]1[C@H](CO)[C@H]2Cn3c(cccc3=O)[C@@H]1N2CCC	.	.	/	/	/	/
N#Cc1cccc(-c2ccc([C@@H]3[C@@H](CO)N4CCCCN(C(=O)Cc5ccncc5)C[C@H]34)cc2)c1	108	.	.	.	.	37
COC(=O)[C@@H]1[C@@H](CO)[C@@H]2Cn3c(ccc(-c4ccccc4)c3=O)[C@H]1N2S(=O)(=O)c1ccccc1C	.	.	/	/	/	/
CC=Cc1ccc2n(c1=O)C[C@H]1[C@H](CO)[C@@H](C(=O)OC)[C@@H]2N1CC1CCCC1 (mixture of isomers)	/	.	/	/	/	/
